The supplement of paper PMC11417369
Whole data set: some 25,000 sequences, median “ln(normalized median fluorescence intensity)” near 9.7, cut for the highest 2% near 11. The sample holds the highest values, similar sequences and a random draw of the others, so the mix is not that of the screen.

Tested on: PfAP2-HC AP2 domain (GST-tagged)
Test: gcPBM binding intensity (ln(normalized median fluorescence intensity)); higher = stronger DNA binding
Procedure, shortened: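 Binding of GST-tagged P. falciparum DNA-binding domains, expressed in E. coli and used at about 25 μg on average, was carried out for 1 h in 1× PBS containing 1% milk, 0.2 mg/ml BSA, 0.5% salmon testes DNA and 0.03% Triton X-100. The target was an Agilent 4 × 180k array of primer-extended double-stranded 36-bp intergenic genomic probes plus negative controls, read with Alexa488 anti-GST antibody at 488 nm. Binding intensity is the highest Masliner-normalised natural-log median intensity across replicate spots of either probe orientation.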

| Sequence | gcPBM binding intensity (ln) |
| --- | --- |
| TATTGTTGTTCATGTACACACTATAATAAAAGCAAT [CACACA_site6148] | 9.62 |
| CACAAAAATAAACACACACACATATATATATATATA [CACACA_site4704] | 10.4 |
| GAAATAGAGAAACACACACACATATATTTATGTATT [CACACA_site3967] | 10.4 |
| TGATTATAGACACGCGCACACACAACAAAAAAAAAA [CACACA_site9179] | 10.1 |
| TAAGAAATAAATAGTACACACATAGACACCCACCCA [CACACA_site8429] | 11.3 |
| AATAATAAATCAAACTGTACATATATTTTCAATCTA [XGTACX_site3344] | 9.61 |
| AAAAAAAAAAAACACACACACACACCCATACATACA [CACACA_site707] | 11.4 |
| CTTATATTAAGTATTACACACATATATATAAATGCA [CACACA_site4581] | 9.65 |
| AAAGTAAAAGAAAGCACACACACATGTATATATGTA [CACACA_site3857] | 10.2 |
| AAGTAAAATAAGTATACACACATAAATATATATATA [CACACA_site685] | 10.1 |
| CATTATTTATTTTAATGTACTTATTTTTAAATTGGT [XGTACX_site8038] | 9.54 |
| GGATATAACAGACACACACACACATATAAATATATT [CACACA_site7866] | 10.6 |
| TAAATAAATAAAAAAACACACATATAAATATAAATA [CACACA_site7815] | 9.93 |
| AAAATTAAAACCTACACACACATTTAAAAAAAAAAA [CACACA_site3068] | 10.1 |
| TTTTTTAATATTTATACATGCATGCCGATTACTATA [TGCATGCA_site26] | 9.87 |
| ACAAAAAAAAAAAAAAAAAAAAAAAAAAAATAATAA [CACACA_negctrl_site1640] | 9.18 |
| ATAAGCATCTTTTGTGTGCACATAACAAAAAAAAAA | 9.85 |
| AAAAAATCACGACACACACACACACTAAAAAAAAAA [CACACA_site6792] | 11.3 |
| TACAATCTAAAATACACACACACAAACATATATTTA [CACACA_site3702] | 10.7 |
| AAAAAAAAAAGAAACACACACATATAGATTTATAAC [CACACA_site6927] | 10.9 |
| AAAAATATAAATGACACACACTTAAAAACAAAGAAA [CACACA_site4540] | 10.2 |
| AAATTCCACGAACACACACACATATAAATAAATAAA [CACACA_site6697] | 10.6 |
| CAATCAAATGGACACACACACACCTAAACATAAAAG [CACACA_site5524] | 10.5 |

| Sequence | gcPBM binding intensity (ln) |
| --- | --- |
| TACATAAATTAAAACACACACACACTAAAAAAAAAA [CACACA_site7130] | 10.5 |
| TTATGTAAAAAAAAAAAAAAAAAAAAAAAAAAAAAA [CACACA_negctrl_site984] | 9.05 |
| AATACATGCTTATTTTAACACACAAATGGTAGTAAT [CACACA_site8154] | 9.83 |
| AAAAAAAAAAAACATACACACATACATACAGATATA [CACACA_site4681] | 10.1 |
| TATAAAAGGAAACACACACACATATATATATATATA [CACACA_site939] | 10.5 |
| AAAAAAAAAAAAAACACACACACAAATACAAATGGT [CACACA_site1721] | 10.5 |
| AAAAGGAACAGACACACACACATATATAAATATGTA [CACACA_site7656] | 10.5 |
| TTTTTAAAATATTTAACACACAATTTTAATGCATAA [CACACA_site6036] | 9.61 |
| TATTTATGCACGCGTGCACACACATATGAAAAAAGG [CACACA_site9090] | 9.87 |
| ATTAAATAAAATCATGCACACAATATATATTTTAAG [CACACA_site2495] | 9.71 |
| TATTTTTCTTTATTGGTACACACGAAAAAAAAATTG [CACACA_site3054] | 9.53 |
| AACTTTATTCCTAATTGTACACATATATATATATAT [XGTACX_site6823] | 10 |
| ATATATTTTTAGCACAGTACAATATAATTAAATATA [XGTACX_site6779] | 9.62 |
| TAAATACAGACATACACACATACACCCACATATATA [CACACA_site547] | 10.3 |
| TACATACAGATATATACACACATATATAATATATAT [CACACA_site4376] | 10 |
| TATATATAAAAAACATGTACACAAATTTACATACAT [XGTACX_site4777] | 9.79 |
| ATGAAAAAATTTATATGTACTTAAAATATAATCATA [XGTACX_site1228] | 9.33 |
| CGCATACACGGACACACACACACATATATATATATA [CACACA_site4520] | 10.9 |
| AAGAAAAGCATAGATGCACACATATATATATATATA [CACACA_site8675] | 10.5 |
| AGACAGCGCACAAACACACAAACACCCACCCACATA [CACACA_site451] | 11.3 |
| AATCCTTACGAACACACACACACGAATAAATAAAAA [CACACA_site6363] | 10.8 |
| CAAAAGGATATGCACACACACACACGGATATTTATA [CACACA_site7099] | 11.4 |
| ATATGTTTTGTTTACGTGCACTGCTTTGTTTATATA [GTGCAC_site9622] | 10.5 |

| Sequence | gcPBM binding intensity (ln) |
| --- | --- |
| ATAAATGACAGACACACACACAAAAAAAAAAAACAA [CACACA_site2626] | 11.5 |
| TAAACATACATATACACACACACACCCACACCCACA [CACACA_site492] | 11.6 |
| ATATATATGTATATAACATGCAACATTTAATAATAA [TGCATGCA_site1018] | 9.85 |
| TAATATATTTATAAGTGTACACATTATATAAATCCC [XGTACX_site8875] | 9.64 |
| TAAATACAGAAACACACACACAAATATATACATACA [CACACA_site2880] | 10.5 |
| TAAAGAAATAAATACATACACACATATATATATATA [CACACA_site3363] | 9.89 |
| TATCATATATTATATGCACACATGTTTTTCAAGAAT [CACACA_site1892] | 9.74 |
| CACCCACACCAACACACACACATATATAATATATAT [CACACA_site595] | 10.6 |
| GGAAAAACCATTCGCACACACACATAATATATAATA [CACACA_site1424] | 10.2 |
| AATAAAATAAAATACACACATACATACATACAAATG [CACACA_site2438] | 11.2 |
| TATACAGATGGACACACACACATATATATATATATA [CACACA_site5272] | 11 |
| AAAAAAAATATCTATGCATGTAATATTATGATATTG [TGCATGCA_site546] | 9.58 |
| GAAAATAAAAAATATGAACACACATATATAACAAAA [CACACA_site7975] | 10.5 |
| AACTCACGAGGACACACACACATATATATATATATA [CACACA_site4711] | 10.2 |
| AAATAATATATTCCTTGTACTTATTTCAATGAATTC [XGTACX_site7719] | 9.64 |
| CACAAAAATAAACACACACACATATATATTTATTAT [CACACA_site5923] | 11.1 |
| AAAACAAATGCTTAAAGTACTTATTATTTTTCTTTT [XGTACX_site6324] | 9.57 |
| TAGTAAAAGATATACACACACCAAAAAATATAATTA [CACACA_site7142] | 10.5 |
| ATAATTAACAAATACACACACACACCCCCACAAAAA [CACACA_site518] | 10.9 |
| TACATTCGGAGTAAAAAAAAATTTATACAATTACTT [XGTACX_negctrl_site29] | 9.44 |
| TATTAAACTGGACACACACACACACCCATATATAAA [CACACA_site4579] | 11.2 |
| AATACTTACCAAAATACACACACACCCAAAATATAT [CACACA_site8559] | 10.3 |
| TATAAAAATAAGCACACACACAAATATATATTTATT [CACACA_site922] | 10.3 |

| Sequence | gcPBM binding intensity (ln) |
| --- | --- |
| TCTTAATTTGTTATATGTACATAATATAATTGTATA [XGTACX_site5184] | 9.55 |
| ATATATATATAATAAACACACACATATACATATATG [CACACA_site9145] | 10.5 |
| AAAAAATAAATAAACATAAATAAATAAATAAATATA [XGTACX_negctrl_site340] | 9.73 |
| TTCTTTTCTTCTACATGTACAAATATTATATATATA [XGTACX_site2996] | 9.97 |
| AGGAAAAAAGAAAAAACACACATAAATATATATATA [CACACA_site3085] | 9.74 |
| CATACAGATATATATACACACATACAGATAAATACA [CACACA_site4592] | 9.95 |
| ATTATGCACCAACACACACACACACCCCTAAAAAAT [CACACA_site2568] | 10.8 |
| AAAAGAGAAATGGGCACACACACACCGATTATATAT [CACACA_site4942] | 11 |
| AAACTTGTAAGAAACACACACACACCCATATATATA [CACACA_site797] | 10.5 |
| ATATATTTATATTGTACACACATTTATGCATATATA [CACACA_site7502] | 9.96 |
| TAACCATACATACATACACACACACCCACATATATA [CACACA_site8951] | 10.3 |
| AGTATACATATATATACACACACACCGATATATATA [CACACA_site8357] | 10.4 |
| CAAAGATATATAAACACACAAATATAACATATATAC [CACACA_site7395] | 9.99 |
| TATTTATATGGACACACACACATATAAATAAATAAA [CACACA_site6346] | 10.2 |
| CACAAGAAAGTTCACACACACACATATATATATATA [CACACA_site6009] | 10.1 |
| ACAAAATAAAAACACACACACAAACACAAAAAAATA [CACACA_site3390] | 11.4 |
| CAGGCGTGAAATATACGTACACACATTATTTATATT [XGTACX_site5337] | 9.94 |
| CACAGATAAATTAACACACACACACCGATATATATA [CACACA_site6049] | 10.5 |
| TATATATAATACAGTATGCACTATTTTTATTAAAAA | 9.41 |
| ACATCAAGCGGACACACACACACACCGACAGACACA [CACACA_site4361] | 10.9 |
| AAAAAAATTAGACACACACACACATATAAATATGTA [CACACA_site6618] | 10.8 |
